Results taken from PubChem BioAssay AID485344 (National Center for Advancing Translational Sciences (NCATS), 2010).
About 6,900 (2%) of roughly 340,000 compounds were called active. The sample holds actives, similar compounds and a random draw of the others, so the mix is not that of the screen. Rule as the data show it: active = inhibition above about 30%; inactive = below that, where a call was filed.

Molecular target: D(2) dopamine receptor (Homo sapiens) (UniProt P14416)
Assay: HTS Assay for Allosteric Antagonists of the Human D2 Dopamine Receptor: Primary Screen for Antagonists; also: 0% is about no effect
Conditions: HEK293 TREx D2 cells, calcium flux, dopamine EC80; at 10 µM; hits give high values
How it was run: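 Tetracycline-induced HEK293 T-REx cells expressing D2 force-coupled to calcium signalling were dye-loaded, exposed to compound for 180 s, then challenged with an EC80 of dopamine; calcium flux was followed kinetically for a further 180 s.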

Chain of D(2) dopamine receptor (Homo sapiens) (P14416 whole entry, looked up): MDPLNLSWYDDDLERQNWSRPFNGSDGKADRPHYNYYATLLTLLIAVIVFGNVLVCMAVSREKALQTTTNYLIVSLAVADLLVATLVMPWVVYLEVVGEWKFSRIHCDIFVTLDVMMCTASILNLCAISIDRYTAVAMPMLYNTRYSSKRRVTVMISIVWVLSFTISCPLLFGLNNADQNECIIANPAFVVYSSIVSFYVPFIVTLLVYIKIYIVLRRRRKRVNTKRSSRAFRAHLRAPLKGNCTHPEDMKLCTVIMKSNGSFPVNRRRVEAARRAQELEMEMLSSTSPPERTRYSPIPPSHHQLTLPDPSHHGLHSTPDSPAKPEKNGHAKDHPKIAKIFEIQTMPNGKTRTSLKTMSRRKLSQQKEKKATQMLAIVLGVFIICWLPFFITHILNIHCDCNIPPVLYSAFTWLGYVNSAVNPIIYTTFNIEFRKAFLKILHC

Question: How did the inhibition turn out when `Cc1ccc(NC(=O)COc2coc(CN3CCc4ccccc4C3)cc2=O)cc1Cl` was run?
Answer: Its inhibition is -2.55% (inactive).

Question: With `Cc1ccc(S(=O)(=O)N(C)CC(=O)NCC(c2ccc(F)cc2)N2CCOCC2)cc1` (centres undefined) as the compound, how does the inhibition read?
Answer: The inhibition was 12.3% (inactive).

Question: With `CCCCSc1nc2ccccc2[nH]1` as the compound, how does the inhibition read?
Answer: The inhibition was 22.4% (inactive).

Question: For `Cn1c(SCC(=O)c2cccs2)nnc1-c1ccco1`, which inhibition is on record?
Answer: The inhibition was -10.8% (inactive).

Question: `Cc1cnc(NC(=O)CSc2nnc(-c3ccccc3)n2Cc2ccccc2)s1` was tested. Which inhibition did it give?
Answer: The inhibition was 8.7% (inactive).

Question: Which inhibition does the source give for `CC(C)(C)OC(=O)Nc1ccc([C@@H](NC(=O)OC(C)(C)C)C(=O)OC(C)(C)C)cc1` here?
Answer: The inhibition was 5.44% (inactive).

Question: For `O=C(Nc1ccc2cn[nH]c2c1)c1ccc(S(=O)(=O)N2CCOCC2)cc1`, which inhibition is on record?
Answer: The inhibition was 30.5% (active).

Question: How did the inhibition turn out when `O=C(Nc1cccc(NC(=O)c2ccccc2[N+](=O)[O-])c1)c1ccccc1Cl` was run?
Answer: Its inhibition is 3.86% (inactive).

Question: Which inhibition does the source give for `COc1cccc(C2=CC(=O)C[C@H](c3ccc(OC)c(OC)c3)C2)c1` here?
Answer: The inhibition was 9.37% (inactive).

Question: `CCN(C(=O)CN1C(=O)/C(=C/c2ccc(F)cc2)SC1=S)C1CCS(=O)(=O)C1` (centres undefined) was tested. Which inhibition did it give?
Answer: The inhibition was -6.17% (inactive).

Question: How did the inhibition turn out when `O=C(C1CCN(Cc2ccc(Cl)cc2)CC1)N1CCN(Cc2ccc3c(c2)OCO3)CC1` was run?
Answer: Its inhibition is -7.43% (inactive).

Question: For `O=C(c1ccco1)N1CCN(C(=S)Nc2cc(F)cc(F)c2)CC1`, which inhibition is on record?
Answer: Its inhibition is -1.02% (inactive).

Question: `CCCN(CC(=O)Nc1ccccc1C)C(=O)c1ccc2[nH]c3c(c2c1)CC(C)CC3` (centres undefined) was tested. Which inhibition did it give?
Answer: Its inhibition is -19.6% (inactive).

Question: How did the inhibition turn out when `Cc1ccc(NC(=O)C(C)OC(=O)Cc2c[nH]c3ccccc23)cc1S(=O)(=O)N1CCOCC1` (centres undefined) was run?
Answer: The inhibition was -4.91% (inactive).

Question: With `COc1ccc(-n2c(SCC(=O)NCc3ccco3)nnc2-c2c[nH]c3ccccc23)cc1` as the compound, how does the inhibition read?
Answer: The inhibition was -8.02% (inactive).

Question: Which inhibition does the source give for `Cc1nnc(SCC(N)=O)n1CC1CCCO1` (centres undefined) here?
Answer: The inhibition was 32.8% (active).

Question: For `O=C(CCc1nc(-c2ccccc2)no1)Nc1cccc(C(=O)NC2CC2)c1`, which inhibition is on record?
Answer: The inhibition was -8.46% (inactive).

Question: How did the inhibition turn out when `CC(C)(CNC(=O)CNC(=O)C1CCCCC1)N1CCOCC1` was run?
Answer: The inhibition was -45.4% (inactive).

Question: Which inhibition does the source give for `COc1ccccc1CNC(=O)CCCNS(=O)(=O)c1cccc2nsnc12` here?
Answer: The inhibition was 42.4% (active).

Question: For `CC(C)(C)C(=O)CCN1C(=O)C2(OCCO2)c2ccccc21`, which inhibition is on record?
Answer: The inhibition was -2.06% (inactive).

Question: `COc1cc([N+](=O)[O-])ccc1NC(=O)COC(=O)CCOc1ccc(C)cc1` was tested. Which inhibition did it give?
Answer: Its inhibition is -25.8% (inactive).

Question: Which inhibition does the source give for `c1ccc2c(c1)OCC(CNc1ncnc3nc[nH]c13)O2` (centres undefined) here?
Answer: Its inhibition is -3.03% (inactive).

Question: With `Cc1ccc(OCCNC(=O)CN2C(=O)NC3(CCCC3)C2=O)cc1` as the compound, how does the inhibition read?
Answer: Its inhibition is 1.97% (inactive).

Question: How did the inhibition turn out when `CCCCn1c(N)c(N(CCC(C)C)C(=O)COC(=O)c2cccnc2OCC)c(=O)[nH]c1=O` was run?
Answer: Its inhibition is -12.2% (inactive).

Question: How did the inhibition turn out when `CCCn1nc(C(=O)OCc2nc(N)nc(Nc3ccccc3C)n2)c2ccccc2c1=O` was run?
Answer: Its inhibition is 6.08% (inactive).

Question: With `COc1cccc(NC(=O)CN(C)C(=O)c2cc(C3CC3)nn2-c2ccccc2)c1` as the compound, how does the inhibition read?
Answer: The inhibition was -0.486% (inactive).

Question: How did the inhibition turn out when `COc1ccc(CN2CCCC(N3CCc4ccccc4C3)C2)c(O)c1` (centres undefined) was run?
Answer: The inhibition was -20% (inactive).

Question: With `COc1cc(OC)cc(C(=O)NC(=S)N2CCN(c3ccc(C(F)(F)F)cc3[N+](=O)[O-])CC2)c1` as the compound, how does the inhibition read?
Answer: Its inhibition is 30% (active).

Question: Which inhibition does the source give for `O=C(COC(=O)C1(c2ccc(F)cc2)CCCC1)N1CCNC1=O` here?
Answer: Its inhibition is 7.82% (inactive).

Question: `O=C(c1ccccc1)c1ccc(OCC(O)CN2CCCC2)cc1` (centres undefined) was tested. Which inhibition did it give?
Answer: Its inhibition is 71.8% (active).

Question: Which inhibition does the source give for `O=C(NCCCN1CCOCC1)c1ccc(N2CCCC2)c([N+](=O)[O-])c1` here?
Answer: The inhibition was -5.74% (inactive).

Question: `CC(CCc1ccccc1)NC(=O)c1ccc(Br)o1` (centres undefined) was tested. Which inhibition did it give?
Answer: Its inhibition is -19.1% (inactive).

Question: For `COc1ccccc1-c1cc(C(=O)NCCCn2ccnc2)no1`, which inhibition is on record?
Answer: The inhibition was 45.9% (active).

Question: With `CCOC(=O)N1CCN(Cc2nc3cc(NC(C)=O)ccc3n2C)CC1` as the compound, how does the inhibition read?
Answer: The inhibition was 31.3% (active).

Question: `COc1ccccc1NC(=O)CN(c1ccccc1OC)S(=O)(=O)c1ccccc1` was tested. Which inhibition did it give?
Answer: The inhibition was -0.319% (inactive).

Question: Which inhibition does the source give for `Cn1c(C(=O)NCCc2ccsc2)cc2c(=O)n(C)c3ccccc3c21` here?
Answer: Its inhibition is -0.277% (inactive).

Question: `Clc1ccc(CN2CCCCCC2)cc1Cl` was tested. Which inhibition did it give?
Answer: Its inhibition is 26.4% (inactive).

Question: For `CC(=O)N/C(=C/c1ccc(Cl)cc1)C(=O)NCCc1c[nH]c2ccccc12`, which inhibition is on record?
Answer: The inhibition was 31% (active).

Question: `O=S(=O)(c1ccc(SCc2ccccc2)nc1)N1CCCCCC1` was tested. Which inhibition did it give?
Answer: The inhibition was -5.53% (inactive).

Question: For `CC(C)[C@@H](NC(=O)OC(C)(C)C)C(=O)NCC1CCC(C(=O)N[C@@H](Cc2ccccc2)C(=O)O)CC1` (some centres undefined), which inhibition is on record?
Answer: Its inhibition is 31.8% (active).

Question: Which inhibition does the source give for `CCCCCCOc1ccc(OC(=O)c2cccnc2)cc1` here?
Answer: The inhibition was 3.26% (inactive).

Question: How did the inhibition turn out when `CCNC(=O)N1CCN(S(=O)(=O)c2ccc3c(c2)OCCCO3)CC1` was run?
Answer: Its inhibition is 11.7% (inactive).

Question: `COCCNc1nc(N)c([N+](=O)[O-])c(N2CCCCCC2)n1` was tested. Which inhibition did it give?
Answer: Its inhibition is -9.71% (inactive).

Question: `O=S(=O)(c1ccc(OCC(O)CN2CCN(c3ccccc3Cl)CC2)cc1)N1CCOCC1` (centres undefined) was tested. Which inhibition did it give?
Answer: The inhibition was -9.57% (inactive).

Question: How did the inhibition turn out when `COc1ccc(Cl)cc1NC(=O)COc1ccc2c(c1)OCO2` was run?
Answer: Its inhibition is 7.9% (inactive).

Question: `O=C(COc1ccc2c(c1)CCC2)N1CCN(c2ccc(F)cc2)CC1` was tested. Which inhibition did it give?
Answer: Its inhibition is 3.48% (inactive).

Question: How did the inhibition turn out when `CCCCn1nc(C(=O)Nc2cccc(C(=O)NC3CC3)c2)c2ccccc2c1=O` was run?
Answer: Its inhibition is -27.4% (inactive).

Question: With `O=C(CNC(=O)C(c1ccccc1)c1ccccc1)N/N=C\c1ccc2c(c1)OCO2` as the compound, how does the inhibition read?
Answer: Its inhibition is 34.6% (active).

Question: For `CCc1ccc(S(=O)(=O)Nc2cc3c(cc2N2CCCCC2)n(C)c(=O)c(=O)n3C)cc1`, which inhibition is on record?
Answer: The inhibition was 4.98% (inactive).

Question: How did the inhibition turn out when `Cc1ccccc1C(OCCN(C)C)C1CCCCC1` (centres undefined) was run?
Answer: The inhibition was 86.8% (active).

Question: `CCCCn1c(N)c(N(CC(C)C)C(=O)CSc2ccc([N+](=O)[O-])cc2)c(=O)[nH]c1=O` was tested. Which inhibition did it give?
Answer: Its inhibition is 6.25% (inactive).

Question: Which inhibition does the source give for `Cc1ccccc1C(=O)NC(=S)Nc1ccc(N2CCN(C(=O)c3ccccc3)CC2)cc1` here?
Answer: Its inhibition is -1.88% (inactive).

Question: How did the inhibition turn out when `O=C(CCC(=O)c1cccs1)NCc1ccccc1` was run?
Answer: The inhibition was 34.9% (active).

Question: Which inhibition does the source give for `COc1ccc(-c2sc3ccc(OC)cc3c2C#Cc2ccccn2)cc1` here?
Answer: Its inhibition is -2.01% (inactive).

Question: How did the inhibition turn out when `COCCn1c(C)cc(C(=O)COC(=O)CNC(=O)c2ccco2)c1C` was run?
Answer: Its inhibition is -8.05% (inactive).

Question: For `CCCCCN(C(=O)CCC(=O)OCCOc1ccc(OC)cc1)c1c(N)n(CCCC)c(=O)[nH]c1=O`, which inhibition is on record?
Answer: Its inhibition is -2.34% (inactive).

Question: For `CC(=O)Nc1ccc(S(=O)(=O)N2CCN(CCCOc3cc(C)ccc3C)CC2)cc1`, which inhibition is on record?
Answer: The inhibition was 3.73% (inactive).

Question: For `CCCCOC(=O)c1[nH]c(C)c(C(=O)OC)c1C`, which inhibition is on record?
Answer: Its inhibition is -12.8% (inactive).

Question: `CN1C(C(=O)NCc2ccco2)CC2Cn3c(nc4ccccc43)C21` (centres undefined) was tested. Which inhibition did it give?
Answer: Its inhibition is 12.7% (inactive).
